Bioassay records: PubChem BioAssay, National Center for Advancing Translational Sciences (NCATS)
The list is not random: actives were taken first. Their share in the collection is about 19%.
HT1080 IDH1KD tx: kills HT-1080 cells with IDH1 knockdown. HT-1080 IDH1 knockdown viability, ATP luminescence, 48 h. Potency, µM (titrated, usually from 46.1 µM), for inactives: top-dose activity, negative = toxicity, most hits filed as cytotoxic. 360,000 tested, 2% active;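 note: potency is the fitted concentration of half-maximal effect; 0% = DMSO wells and -100% = cell-free medium wells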
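Luminescent ATP read-out (CellTiter-Glo, 10 min at room temperature) after 48 h compound exposure at 37 °C gave viability of IDH1-knockdown HT-1080 cells. Activity was normalised to DMSO and cell-free wells, then fitted as concentration-response curves.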
HT1080NT lethal: kills 2HG-producing HT-1080-NT fibrosarcoma cells; HT-1080-NT fibrosarcoma viability, CellTiter-Glo ATP luminescence, 48 h; AID 686970; Potency, µM (doses to about 46.1 µM), for inactives: at the top dose activity, negative = less viability, actives largely listed as cytotoxic; 360,000 tested, 1.6% active;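 note: NT is the 2HG producing partner of a matched IDH1 knockdown line; potency is the fitted concentration of half-maximal effect; 0% = DMSO-treated cells and -100% = media-only wells without cells; nearly all actives have a fitted effect of over 55% in size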
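HT-1080-NT; 750 cells/well; 5% FBS RPMI; 48 h compound, 37 degrees C; CellTiter-Glo luminescence; curve fitting and curve-class assignment.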
IL1B secr inh: inflammasome signaling inhibition, IL-1 beta readout. THP-1 LPS/ATP IL-1B secretion, AlphaLISA, 16 h; active compounds read low. activity change, % at 57.5 µM. 360,000 tested, 4.7% active. AID 743279; in the data active = activity change below about -50%; inconclusive = mostly about -30% to -49%
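Secreted IL-1B measured by AlphaLISA bead assay after 16 h compound exposure of THP-1 cells; compounds (final up to 57.5 uM) added 1 h before LPS (250 ng/mL) and ATP (1.25 mM) stimulation; lower signal means less secretion.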
TDP1 cell noCPT: qHTS for Inhibitors of human tyrosyl-DNA phosphodiesterase 1 (TDP1): qHTS in cells in absence of CPT; 420,000 tested, 15% active; DT40 Tdp1-/- hTDP1 cells, no CPT, ATP luminescence, 48 h; Potency, µM (titrated, usually from 46.2 µM), for inactives: at the top dose activity change, negative = growth inhibition, actives largely listed as inhibitors; note: potency is the fitted concentration of half-maximal effect; nearly all actives have a fitted effect of over 55% in size
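Cells were dispensed at 400 per well, compounds added by pin tool, plates incubated ≥48 hr at 37 °C, then CellTiter-Glo added for 30 min at room temperature before luminescence reading. Line: DT40 Tdp1-/- complemented with hTDP1; camptothecin omitted.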
TDP1 cell CPT: growth inhibition of DT40 Tdp1-/-;hTDP1 cells with camptothecin (screen for TDP1 inhibitors) | AID 686979 | chicken DT40 Tdp1-/-;hTDP1 cells + 20 nM CPT, ATP luminescence, 48 h | Potency, µM (doses to about 46.2 µM), for the others: top-dose activity change, negative = growth inhibition, usual class: inhibitors | 420,000 tested, 12% active; note: potency is the fitted concentration of half-maximal effect; nearly all actives have a fitted effect of over 55% in size
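Chicken DT40 Tdp1-/- cells complemented with human TDP1, 400 cells/well, exposed to compounds plus 20 nM camptothecin for at least 48 h at 37 C; viability read as ATP content by CellTiter-Glo luminescence.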
The depositor's hits bear a star; ? = inconclusive; . = no result shown. Unless noted, calls come from the whole dose curve; as a rule, active = well fitted curve in the direction sought with a large enough effect; inconclusive = small, poorly fitted or top-dose-only effect, or another doubt; inactive = no such curve, though single readings can be large; an effect the other way counts as inactive or inconclusive. Unless noted, % is set by controls: 0 for no effect and ±100 for the full control effect.

SMILES | HT1080 IDH1KD tx | HT1080NT lethal | IL1B secr inh | TDP1 cell noCPT | TDP1 cell CPT
O=C1CCC2S/C(=C/Nc3ccc(C(F)(F)F)cc3)C(=O)N12 (stereo unspecified) | -19% | 1% | -13 | ? | ?
Cc1cccc(N(CC(=O)NCc2ccco2)C(=O)CCC(=O)Nc2ccccn2)c1C | -2% | -9% | -8 | -29% | -25%
Cc1ccc(C(=O)N(CN2CCCC2=O)c2ccc(F)cc2)cc1C | 0% | 23% | 77 | 26µM* | ?
O=C(N/N=C/c1ccoc1)c1ccccc1F | 16% | 28% | -18 | 17% | 9%
CCCCSc1ccc2nc(-c3ccc(C#N)cc3)cn2c1 | -25% | -26% | -3 | ? | ?
CC(=O)c1c(C)oc2ccc(N(C(C)=O)S(=O)(=O)c3cccc4cccnc34)cc12 | 26µM* | ? | -21 | 4.1µM* | 2.1µM*
CCc1ccc(/C=N/NC(=O)c2cc(-c3ccccc3OC)nc3ccccc23)s1 | -10% | -14% | -6 | 12µM* | 4.1µM*
CC1CC(=O)Nc2ccccc2N1S(=O)(=O)c1ccc(F)cc1F (stereo unspecified) | 6% | 7% | . | -2% | 2%
CCOC(=O)c1cccc(NS(=O)(=O)c2c(C)nc3sc(C)cn3c2=O)c1 | . | . | . | 23µM* | 13µM*
Cc1[nH]nc2c1C1(C(=O)N(Cc3ccc(Cl)cc3)c3ccccc31)C(C#N)=C(N)O2 (stereo unspecified) | ? | ? | -16 | 26µM* | 23µM*
Cc1ccn2c(Nc3ccccc3C)c(-c3ccncc3)nc2c1 | 7% | -1% | -89* | 15µM* | 16µM*
CCOC(=O)c1cc(-c2ccccc2)n(CCCC(=O)Nc2ccc(C(C)C)cc2)c1C | . | . | . | 21µM* | ?
O=[N+]([O-])c1ccccc1S(=O)(=O)Nc1ccc(S(=O)(=O)Nc2nccs2)cc1 | -26% | -23% | -16 | 16µM* | ?
COc1ccc(C)cc1NCc1ccc([N+](=O)[O-])cc1 | 2% | 6% | 6 | -24% | 0%
O=C(COC(=O)CC1CCCC1)Nc1ccc(Cl)cn1 | 7% | 9% | 0 | -26% | -12%
COc1cc(-c2cnc3c(NC(C)=O)cc(-c4cccc(C(=O)NCCO)c4)cn23)cc(OC)c1OC | 6% | -2% | 83 | 10µM* | 16µM*
Cc1cc(C)nc(Nc2nc(C(N)c3ccccc3)cs2)n1 (stereo unspecified) | -22% | ? | ? | ? | ?
CCOC(=O)N1CCN(C(=O)C[C@@H]2C[C@@]3(C(=O)OCC)CCC=C3N(Cc3ccccc3)C2=O)CC1 | 15% | 21% | -3 | -5% | -18%
COc1ccc(CNC(=O)CSc2n[nH]c(-c3ccc(OC)cc3)n2)cc1 | . | . | . | 13µM* | 9.2µM*
Cc1ccc(S(=O)(=O)N2CC3CCC2C3)cc1 (stereo unspecified) | 8% | 12% | 0 | -29% | -20%
O=C(NC(=S)Nn1cnc2c(cnn2-c2ccccc2)c1=O)c1ccccc1 | 1% | 6% | -8 | ? | -2%
O=C(Nc1ccccc1C(=O)OCC(=O)c1c[nH]c2ccccc12)c1ccco1 | -6% | ? | -2 | ? | 8.2µM*
COc1nc(NC2OC(CO)C(O)C(O)C2O)c(N)c(=O)[nH]1 (stereo unspecified) | 15% | 7% | 0 | -21% | -19%
CC(=O)Nc1ccc(S(=O)(=O)N2CCN(C(=O)c3ncoc3-c3cccc(F)c3)CC2)cc1 | -19% | -2% | -4 | ? | -28%
O=C(O)c1ccc2c(=O)n3cc(C(=O)c4ccccc4O)cc(Cl)c3nc2c1 | 1% | 2% | -29 | ? | ?
Cc1ccc(S(=O)(=O)N2CCCCC2)cc1C(=O)N1CCCCCC1 | 5% | 4% | 13 | -12% | -13%
CNC(=O)c1c(NC(=O)c2ccc(S(=O)(=O)N3CCCC(C)C3)cc2)sc2c1CCC2 (stereo unspecified) | . | . | . | 18µM* | 21µM*
Cc1cccc(C)c1NC(=O)CN1CCN(C(=O)CNC(=O)c2ccc(-c3ccccc3)cc2)CC1 | ? | 2% | 29 | 16µM* | ?
CN(Cc1ccccc1)C(=O)c1ccc(NC(=O)Cc2ccc(NC(=O)C3CCCN(C(=O)c4ccccc4)C3)cc2)cc1 (stereo unspecified) | -11% | 0% | 27 | ? | -7%
